# Data taken from PubChem BioAssay AID588727 (Southern Research Specialized Biocontainment Screening …, 2011).
# Among all 350,000 compounds or so, about 450 (0.13%) were called active. The rule behind the calls is not given here. These entries were drawn from the full list. Measured potencies and affinities stand elsewhere.
# Test: inhibitors of VEEV TC-83 cytopathic effect, confirmation, Vero cells (AID 588727)
# Conditions: VEEV TC-83 cytopathic effect inhibition, at 20 µM
# [1] = stronger effect = higher value unless noted
smiles,measurement,setting,value
CCN(CC)S(=O)(=O)c1ccc(NN=c2c(=O)c3ccccc3c2=O)cc1,inhibition,[1],0.93% (inactive)
CCOC(=O)C1(CCOC)CCN(C(=O)Cc2ccsc2)CC1,inhibition,[1],0.57% (inactive)
CCOC(=O)c1cn(Cc2ccccc2)nc1-c1ccccc1,inhibition,[1],inactive
Cc1cc(/C=N\NC(=O)c2cccs2)c(C)n1-c1ccc2ncccc2c1,inhibition,[1],11.1% (inactive)
Cc1cccc(-n2c(C)cc(/C=N\NC(=O)c3ccco3)c2C)c1,inhibition,[1],1.2% (inactive)
COCCOC1CCN(C(=O)c2cc(COc3ccc(F)cc3F)on2)CC1,inhibition,[1],1.37% (inactive)
CCOC(=O)c1c(SC)n(-c2ccccc2)c(=S)n(-c2ccccc2)c1=O,inhibition,[1],0.87% (inactive)
CCOC(=O)c1c2c(c(=S)n(-c3ccccc3)c1N)CCC2,inhibition,stronger effect = higher value,4.5% (inactive)
same,inhibition,"measured here: 10K pilot screen inhibition, stronger effect = higher value",3.38%
COc1ccc(CSC(=N)N)cc1[N+](=O)[O-],inhibition,[1],4.91% (inactive)
CCOc1ccc(CSC(=N)N)cc1[N+](=O)[O-],inhibition,[1],9.41% (inactive)
Nc1nc(N)nc(-c2cccc(Cl)c2)n1,inhibition,[1],1.28% (inactive)
COc1ccccc1CN1CCN(C(=O)c2cccc3ccccc23)CC1,inhibition,[1],inactive
Cc1cc2occ(CC(=O)Nc3nccs3)c2cc1C(C)C,inhibition,[1],0.63% (inactive)
Cc1ccc2c(CC(=O)Nc3nc(C)cs3)coc2c1,inhibition,[1],5.51% (inactive)
Cc1c(N(C)S(=O)(=O)c2cccc(C(=O)NCC3CCCO3)c2)c(=O)n(-c2ccccc2)n1C (stereo not given),inhibition,[1],1.98% (inactive)
NC(=O)C1CCN(C(=O)c2cc(S(=O)(=O)N3CCOCC3)c(Cl)cc2Cl)CC1,inhibition,[1],0.6% (inactive)
Cc1nn(-c2ccc(C(=O)O)cc2)c(=O)c2ccccc12,inhibition,[1],0.65% (inactive)
COc1ccc(CCNC(=O)CSc2nc(=O)[nH]c3c2CCC3)cc1OC,inhibition,[1],0.77% (inactive)
COc1ccc(CC(=O)OCC(=O)Nc2ncc(Cl)c(C)c2Cl)cc1,inhibition,[1],5.2% (inactive)
COc1ccccc1/C=C/C(=O)c1ccc(Cl)cc1,inhibition,[1],inactive
COc1ccccc1/C=C/C(=O)c1ccccc1,inhibition,[1],26.1% (inactive)
COc1ccccc1C(=O)N(Cc1ccco1)C1CCS(=O)(=O)C1 (stereo not given),inhibition,[1],0.87% (inactive)
CCCCNC(=O)[C@@H]1CCCN1S(=O)(=O)c1cccc2cccnc12,inhibition,[1],inactive
O=C(Cc1ccc(NC(=O)C2CCN(C(=O)c3ccccc3)CC2)cc1)Nc1cccc(C(=O)N2CCCC2)c1,inhibition,[1],inactive
O=C(Nc1cccc2ccccc12)N(c1ccccc1)c1ccccc1,inhibition,[1],inactive
Cc1ccnc(NS(=O)(=O)c2ccc(NC(=O)c3ccc(C)o3)cc2)n1,inhibition,[1],0.84% (inactive)
Cc1sc2nc(CN(Cc3cccs3)C(=O)NC3CCCCC3)[nH]c(=O)c2c1C,inhibition,[1],6.2% (inactive)
CC[C@@H](C)[C@H](CNC)NC[C@@H](Cc1cccc2ccccc12)NCCc1cccc(C(F)(F)F)c1,inhibition,[1],"0% [measured here: 10K pilot screen inhibition, stronger effect = higher value]"
same,outcome,[1],inactive
CNC[C@H](Cc1ccccc1)NC[C@@H](Cc1cccc2ccccc12)NCCc1ccc(C)cc1,inhibition,[1],inactive
COc1ccc(/C=N\NC(=O)c2ccccc2OC)cc1COc1ccccc1C,inhibition,[1],10.1% (inactive)
Cc1ccc(-c2nc(SC(C)C(=O)c3c(N)n(C)c(=O)n(C)c3=O)n[nH]2)cc1 (stereo not given),inhibition,[1],10.2% (inactive)
CCC(=O)N1c2ccc(S(=O)(=O)CCC(=O)NCc3cccs3)cc2CC1C (stereo not given),inhibition,[1],1.31% (inactive)
O=C(NCC(Cl)c1ccc2ccccc2c1)c1c(F)cccc1F (stereo not given),inhibition,[1],inactive
Cc1cc(-c2nnc(SCC(=O)Nc3ccccc3C(F)(F)F)n2N)n[nH]1,inhibition,[1],1.16% (inactive)
COc1cc(CNCCSc2nnnn2C)cc(Br)c1OCc1ccccc1F,inhibition,[1],inactive
COc1ccc(/C=C/C(=O)c2ccccc2O)cc1CN1CCOCC1,inhibition,[1],6.83% (inactive)
COc1ccc(C(=O)/C=C/c2ccc(OC)c(Cn3nnc4ccccc43)c2)cc1,inhibition,[1],30.9% (inactive)
COc1ccc(/C=C/C(=O)C23CC4CC(CC(C4)C2)C3)cc1CN1CCOCC1,inhibition,[1],6.32% (inactive)
COc1ccc(/C=C/C(=O)c2ccc3ccccc3c2O)cc1CN1CCOCC1,inhibition,[1],2% (inactive)
CCC1(C)NC(=O)N(CC(=O)NCC(=O)Nc2c(C)cc(C)cc2C)C1=O (stereo not given),inhibition,[1],inactive
O=C(CSc1ncnc2c1cnn2-c1ccccc1)NC1CCCC1,inhibition,[1],4.66% (inactive)
Cc1nn(-c2ccccn2)c2nc(-c3cccs3)cc(C(=O)NCc3ccco3)c12,inhibition,[1],8.96% (inactive)
CCC(=O)N1CCc2cc(S(=O)(=O)N3CCN(c4ccccc4)CC3)ccc21,inhibition,[1],0.73% (inactive)
CC(C)[C@H](NS(=O)(=O)c1ccccc1)C(=O)OCC(=O)Nc1cccc(S(N)(=O)=O)c1,inhibition,[1],3.51% (inactive)
CS(=O)(=O)N1CCN(c2ccc([N+](=O)[O-])c(NCCN3CCOCC3)c2)CC1,inhibition,[1],0.31% (inactive)
COc1ccc(Nc2ncccc2C(=O)O)cc1,inhibition,[1],inactive
CC(C)c1ccc(Nc2ncccc2C(=O)O)cc1,inhibition,[1],7.46% (inactive)
CC[C@@]1(C(=O)OC)N[C@H](CN(C)C(=O)Nc2ccc(OC)cc2)[C@@H]2C(=O)N(C)C(=O)[C@@H]21,inhibition,[1],inactive
